Source: PubChem BioAssay (Tox21)
Results filed as inconclusive are left out. Entries that show only a call come without a potency. The source made the active and inactive calls. The call rests on the fitted dose curve; in most records, active means well fitted curve in the direction sought with a large enough effect in the repeat runs; inconclusive means weak or mixed curves; inactive means no such curve, though single readings can be large; an effect the other way counts as inactive or inconclusive.

How the values were obtained:
[1] = qHTS RealTime-Glo MT Cell Viability Assay in HEK293 cells - 0 hour (AID 1224880); further: top concentration of the series differs between compounds; nearly all actives have a fitted effect of over 45% in size
Method in brief: (§1)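 HEK293 cells mixed with RealTime-Glo reagents (NanoLuc plus cell-permeant prosubstrate) at 600 cells/well, preincubated 5 h at 37 C/5% CO2, then given 23 nL compound in DMSO. Nonlytic luminescence from viable cells was read at 0, 8, 16, 24, 32 and 40 h.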

[2] = A CellTox Green Cytotoxicity Assay to monitor cytotoxicity in HepG2 cells - 0 hour (AID 1224882); further: nearly all actives have a fitted effect of over 35% in size
Method in brief: (§2)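 HepG2 cells were seeded together with the CellTox Green dye at 600 cells/well, left 5 h at 37 C/5% CO2, then given compounds in DMSO. Fluorescence from dye bound to dead-cell DNA was read repeatedly over 40 h of treatment at 37 C.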

[3] = A CellTox Green Cytotoxicity Assay to monitor cytotoxicity in HepG2 cells - 32 hour (AID 1224883); further: nearly all actives have a fitted effect of over 50% in size; further: potency means the concentration at half of the fitted maximal effect
Method in brief: as §2

[4] = A CellTox Green Cytotoxicity Assay to monitor cytotoxicity in HEK293 cells - 8 hour (AID 1224884); further: nearly all actives have a fitted effect of over 35% in size
Method in brief: (§3)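 HEK293 cells premixed with CellTox Green dye were seeded at 600 cells/well and left 5 h at 37 C/5% CO2 before pin transfer of 23 nL compound in DMSO. Fluorescence from dye bound to dead-cell DNA was read during 40 h treatment.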

[5] = qHTS RealTime-Glo MT Cell Viability Assay in HEK293 cells - 24 hour (AID 1224886); further: nearly all actives have a fitted effect of over 50% in size; further: potency means the concentration at half of the fitted maximal effect
Method in brief: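 Nonlytic real-time viability readout: viable cells convert prosubstrate to NanoLuc substrate, giving luminescence proportional to live cell number. HEK293, 600 cells/well, compound added after 5 h, continuous culture at 37 C.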

[6] = qHTS RealTime-Glo MT Cell Viability Assay in HEK293 cells - 8 hour (AID 1224887); further: nearly all actives have a fitted effect of over 50% in size; further: potency means the concentration at half of the fitted maximal effect
Method in brief: as §1

[7] = A CellTox Green Cytotoxicity Assay to monitor cytotoxicity in HEK293 cells - 16 hour (AID 1224888); further: nearly all actives have a fitted effect of over 35% in size
Method in brief: as §3

[8] = qHTS RealTime-Glo MT Cell Viability Assay in HepG2 cells - 0 hour (AID 1224889); further: nearly all actives have a fitted effect of over 50% in size; further: potency means the concentration at half of the fitted maximal effect
Method in brief: (§4)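 Luminescence read-out: viable HepG2 cells reduce a prosubstrate to a NanoLuc substrate, giving a signal proportional to live cell number. Reads taken at 0, 8, 16, 24, 32 and 40 h of compound exposure at 37 C.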

[9] = A CellTox Green Cytotoxicity Assay to monitor cytotoxicity in HepG2 cells - 8 hour (AID 1224890); further: nearly all actives have a fitted effect of over 45% in size
Method in brief: as §2

[10] = qHTS assay to identify small molecule antagonists of the androgen receptor (AR) signaling pathway using the MDA cell line in the presence of 0.5 nM R1881 - cell viability counter screen (AID 1259242); further: nearly all actives have a fitted effect of over 45% in size; further: potency means the concentration at half of the fitted maximal effect
Method in brief: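 MDA-kb2 cells (human breast carcinoma, stably carrying MMTV-luciferase reporter) were exposed to compounds with 0.5 nM R1881 (final) for 16 hr at 37C, 0% CO2; viability then read as live-cell protease fluorescence (CellTiter-Fluor, 30 min) in the same wells.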

[11] = target: Estrogen receptor (Homo sapiens) (UniProt P03372); test: qHTS assay to identify small molecule antagonists of the estrogen receptor alpha (ER-alpha) signaling pathway using the BG1 cell line in the presence of 0.1 nM 17-beta-estradiol (AID 1259244); further: nearly all actives have a fitted effect of over 50% in size; further: potency means the concentration at half of the fitted maximal effect
Method in brief: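 VM7Luc4E2 cells (endogenous full-length ER-alpha, stable 4xERE-luciferase) were grown 5 days in phenol red-free medium with charcoal-stripped FBS, then exposed 22 h at 37C to compounds plus 0.1 nM (final) 17beta-estradiol; ONE-Glo luminescence read-out.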

[12] = qHTS assay to identify small molecule HDAC inhibitors (AID 1259364); further: top concentration of the series differs between compounds; nearly all actives have a fitted effect of over 45% in size
Method in brief: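 Wild-type HCT-116 cells were plated overnight, exposed to compounds for 2 h at 37 °C, then given HDAC-Glo class I/II luminogenic reagent for 30 min at room temperature before luminescence was read.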

[13] = qHTS assay to identify small molecule HDAC inhibitors - cell viability counter screen (AID 1259365)
Method in brief: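 After overnight seeding at 1,500 cells per well, wild-type HCT-116 cultures took up compounds in DMSO for 2hr at 37 C. Viable cell content came from luminescence with CellTiter-Glo.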

[14] = qHTS assay to identify small molecule agonists of the sonic hedgehog signaling (Shh) pathway - cell viability counter screen (AID 1259366); further: nearly all actives have a fitted effect of over 50% in size; further: potency means the concentration at half of the fitted maximal effect
Method in brief: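 Same-well cytotoxicity read. Gli1-Luc reporter 3T3 cells; compounds 24hr, 37C/5% CO2; CellTiter-Fluor fluorescence.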

[15] = qHTS assay to identify small molecule antagonists of the sonic hedgehog signaling (Shh) pathway - cell viability counter screen (AID 1259367); further: nearly all actives have a fitted effect of over 55% in size; further: potency means the concentration at half of the fitted maximal effect
Method in brief: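 Seed 3T3 Gli1-Luc cells at 2,000 per well; incubate 4 hr; add compound in DMSO, then conditioned medium; incubate at 37C with 5% CO2; add CellTiter-Fluor after 23 hr; read fluorescence 1 hr later.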

[16] = target: Androgen receptor (Homo sapiens) (UniProt P10275); test: qHTS assay to identify small molecule antagonists of the androgen receptor (AR) signaling pathway using the MDA cell line in the presence of 0.5 nM R1881 (AID 1259243)
Method in brief: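 MDA-kb2 human breast carcinoma cells carrying an MMTV-luciferase reporter (AR- and GR-responsive) were plated, rested 5 hr at 37C, dosed with compounds, then stimulated with 0.5 nM R1881 (final) for 16 hr; luminescence was read after ONE-Glo.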

[17] = qHTS RealTime-Glo MT Cell Viability Assay in HepG2 cells - 16 hour (AID 1224885); further: nearly all actives have a fitted effect of over 50% in size
Method in brief: as §4

[18] = A CellTox Green Cytotoxicity Assay to monitor cytotoxicity in HEK293 cells - 32 hour (AID 1224881); further: nearly all actives have a fitted effect of over 40% in size
Method in brief: as §3

[19] = qHTS assay to identify small molecule antagonists of the estrogen receptor alpha (ER-alpha) signaling pathway using the BG1 cell line in the presence of 0.1 nM 17-beta-estradiol - cell viability counter screen (AID 1259241); further: nearly all actives have a fitted effect of over 40% in size; further: potency means the concentration at half of the fitted maximal effect
Method in brief: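 Estradiol-stimulated (0.1 nM) VM7Luc4E2 cells exposed to compounds 22 hr; viability measured by fluorescence of cleaved CellTiter-Fluor substrate after 30 min.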

Sequence of Estrogen receptor (Homo sapiens) (P03372 whole entry, looked up): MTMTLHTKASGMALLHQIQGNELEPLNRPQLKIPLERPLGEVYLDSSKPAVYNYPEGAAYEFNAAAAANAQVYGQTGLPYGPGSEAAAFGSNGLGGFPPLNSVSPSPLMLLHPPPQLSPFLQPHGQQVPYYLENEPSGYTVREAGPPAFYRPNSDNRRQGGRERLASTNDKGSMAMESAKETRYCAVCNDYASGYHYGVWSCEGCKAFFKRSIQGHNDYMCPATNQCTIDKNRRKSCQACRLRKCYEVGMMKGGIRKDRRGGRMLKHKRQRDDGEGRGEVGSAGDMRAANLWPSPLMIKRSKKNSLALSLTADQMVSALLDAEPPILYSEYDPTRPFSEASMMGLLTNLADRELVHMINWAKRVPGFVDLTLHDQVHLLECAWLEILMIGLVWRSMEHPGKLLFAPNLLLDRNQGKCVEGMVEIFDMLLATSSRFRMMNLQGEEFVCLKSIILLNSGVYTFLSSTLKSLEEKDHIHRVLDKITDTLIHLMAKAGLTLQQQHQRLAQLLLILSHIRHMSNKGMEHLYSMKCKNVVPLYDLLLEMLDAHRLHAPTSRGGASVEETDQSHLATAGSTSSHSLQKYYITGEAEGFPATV
Sequence of Androgen receptor (Homo sapiens) (P10275 whole entry, looked up): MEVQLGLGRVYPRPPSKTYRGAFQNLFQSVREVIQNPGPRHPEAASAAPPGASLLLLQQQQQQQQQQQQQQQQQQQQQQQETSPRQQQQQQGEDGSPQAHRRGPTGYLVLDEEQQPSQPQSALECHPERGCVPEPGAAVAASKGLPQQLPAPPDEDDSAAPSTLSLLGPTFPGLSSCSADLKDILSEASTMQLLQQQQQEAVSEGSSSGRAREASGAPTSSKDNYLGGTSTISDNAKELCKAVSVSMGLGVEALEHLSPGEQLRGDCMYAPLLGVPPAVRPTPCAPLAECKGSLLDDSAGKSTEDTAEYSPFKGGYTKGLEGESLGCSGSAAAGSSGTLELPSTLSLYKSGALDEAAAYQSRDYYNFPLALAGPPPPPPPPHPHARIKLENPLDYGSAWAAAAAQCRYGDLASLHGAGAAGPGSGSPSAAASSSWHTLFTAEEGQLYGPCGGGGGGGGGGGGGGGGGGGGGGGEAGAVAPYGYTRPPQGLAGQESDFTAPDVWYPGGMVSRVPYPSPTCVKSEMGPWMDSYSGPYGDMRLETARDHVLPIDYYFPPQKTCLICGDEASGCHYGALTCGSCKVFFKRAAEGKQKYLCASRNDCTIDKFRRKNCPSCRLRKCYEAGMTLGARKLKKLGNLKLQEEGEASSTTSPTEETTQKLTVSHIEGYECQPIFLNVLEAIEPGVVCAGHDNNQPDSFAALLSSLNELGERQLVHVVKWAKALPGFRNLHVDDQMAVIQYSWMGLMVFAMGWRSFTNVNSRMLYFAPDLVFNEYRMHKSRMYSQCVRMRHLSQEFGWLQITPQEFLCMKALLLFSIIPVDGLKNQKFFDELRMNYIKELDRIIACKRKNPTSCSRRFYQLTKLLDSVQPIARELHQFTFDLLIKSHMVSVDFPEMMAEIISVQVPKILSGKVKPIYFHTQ

Structure (SMILES)	Potency [1]	Potency [2]	Potency [3]	Potency [4]	Potency [5]	Potency [6]	Potency [7]	Potency [8]	Potency [9]	Potency [10]	Potency [11]	Potency [12]	Potency [13]	Potency [14]	Potency [15]	Potency [16]	Potency [17]	Potency [18]	Potency [19]
CCOP(=S)(OCC)SCn1nnc2ccccc2c1=O	inactive	inactive	inactive	inactive	21.9 µM (active)	21.9 µM (active)	inactive	24.5 µM (active)	inactive	inactive	48.6 µM (active)	inactive	inactive	inactive	inactive				
CCCCC(O)(Cn1cncn1)c1ccc(Cl)cc1Cl (configuration not stated)	inactive	inactive	48.9 µM (active)		43.6 µM (active)	43.6 µM (active)		24.5 µM (active)		inactive	61.1 µM (active)		inactive			54.4 µM (active)			
CO/C=C(/C(=O)OC)c1ccccc1COc1cccc(C(F)(F)F)n1	inactive	inactive	inactive				inactive	inactive	inactive	6.85 µM (active)	2.17 µM (active)	inactive	inactive	inactive	inactive		inactive		
ClP(Cl)(Cl)(Cl)Cl	inactive	inactive		inactive		inactive	inactive		inactive	inactive	inactive		inactive	inactive	inactive				
COC(=O)C(C)N(C(=O)Cc1ccccc1)c1c(C)cccc1C (configuration not stated)		inactive		inactive			inactive	21.9 µM (active)	inactive	inactive	inactive	inactive	inactive	inactive	inactive		inactive	inactive	inactive
C=CC[C@]1(O)CC[C@H]2[C@@H]3CCC4=CC(=O)CCC4=C3C=C[C@@]21C	inactive	inactive	inactive	inactive	19 µM (active)		inactive		inactive		13.3 µM (active)	inactive	inactive						
CC(C)(C)c1cc([N+](=O)[O-])cc([N+](=O)[O-])c1O		inactive				inactive				12.2 µM (active)			inactive	21.6 µM (active)	24.3 µM (active)		inactive	inactive	13.6 µM (active)
Clc1ccc(C2(Cn3cncn3)CC(Br)CO2)c(Cl)c1 (configuration not stated)	inactive	inactive	34.5 µM (active)	inactive	27.4 µM (active)		inactive	inactive	inactive	inactive	68.2 µM (active)	inactive	inactive		inactive				
CCOc1nc(F)cc2nc(S(=O)(=O)Nc3c(Cl)cccc3Cl)nn12		inactive	inactive	inactive	inactive	inactive	inactive		inactive	inactive	inactive		inactive				inactive		inactive
